Unmarked numbers belong to inactive results. Inconclusive results are not listed. Entries that show only a call come without a potency. Activity calls are given as the source filed them. Unless noted, calls come from the whole dose curve; as a rule, active = well fitted curve in the direction sought with a large enough effect in the repeat runs; inconclusive = weak or mixed curves; inactive = no such curve, though single readings can be large; an effect the other way counts as inactive or inconclusive.
Tests used:
[1] = qHTS assay to identify small molecule antagonists of the estrogen receptor alpha (ER-alpha) signaling pathway using the BG1 cell line in the presence of 0.1 nM 17-beta-estradiol - cell viability counter screen (AID 1259241); note: nearly all actives have a fitted effect of over 40% in size
In short: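 CellTiter-Fluor read (30 min, 37C) on ER-alpha/ERE-luc VM7Luc4E2 cells; 22 hr compound treatment; agonist 0.1 nM E2 final; same-well multiplex.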

[2] = qHTS assay to identify small molecule antagonists of the androgen receptor (AR) signaling pathway using the MDA cell line in the presence of 0.5 nM R1881 - cell viability counter screen (AID 1259242); note: nearly all actives have a fitted effect of over 45% in size
In short: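 Viability of MDA-kb2 cells was multiplexed with the luciferase AR readout; after 16 hr with compounds and R1881 at 0.5 nM final, CellTiter-Fluor fluorescence was recorded.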

[3] = qHTS assay to identify small molecule phospholipidosis (PLD) inducers (AID 1259344; active = well fitted curve in the direction sought with a large enough effect; an effect the other way counts as inactive or inconclusive)
In short: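 Fluorescent phospholipid staining (LipidTOX Red) measured by automated microscopy in fixed HepG2 cells after 24 h treatment; nuclei counterstained with Hoechst 33342; amiodarone as reference inducer.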

[4] = qHTS assay to identify small molecule HDAC inhibitors (AID 1259364); note: potency is the fitted concentration of half-maximal effect;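 note: wild-type HCT-116 cells with endogenous class I/II HDAC activity; nearly all actives have a fitted effect of over 45% in size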; for activity change, negative = inhibition: top concentration of the series differs between compounds
In short: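 Read-out: luminescence of HDAC-Glo I/II reagent, 30 min RT, reflecting class I/II deacetylase activity in whole HCT-116 cells pre-exposed 2 h to DMSO-dissolved compounds.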

[5] = qHTS assay to identify small molecule HDAC inhibitors - cell viability counter screen (AID 1259365); note: series mostly up to about 92 µM; nearly all actives have a fitted effect of over 50% in size
In short: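 To flag cytotoxic hits, 1,500 wild-type HCT-116 cells per well, plated the day before, receive test compounds for 2hr at 37 C before CellTiter-Glo reagent and a luminescence read.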

[6] = qHTS assay to identify small molecule agonists of the sonic hedgehog signaling (Shh) pathway - cell viability counter screen (AID 1259366); note: nearly all actives have a fitted effect of over 50% in size
In short: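 Fluorescence from CellTiter-Fluor reports live cells in this counter screen. NIH/3T3-derived Gli1-Luc reporter cells receive test compounds for 24hr at 37C; reagent goes in at 23hr.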

[7] = qHTS assay to identify small molecule antagonists of the sonic hedgehog signaling (Shh) pathway - cell viability counter screen (AID 1259367); note: nearly all actives have a fitted effect of over 55% in size; note: potency is the fitted concentration of half-maximal effect
In short: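 Using CellTiter-Fluor, viability of Gli1-Luc reporter 3T3 cells is read by fluorescence in the wells used for the Shh luciferase assay. Treatment lasts 23 hr with conditioned medium, then reagent 1 hr at 37C.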

[8] = qHTS assay to identify small molecule agonists of the sonic hedgehog signaling (Shh) pathway (AID 1259368; calls by dose curve;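 note: NIH/3T3-derived 3T3Gli1-Luc cells carrying a stable Gli1-driven firefly luciferase reporter; series mostly up to about 92 µM; nearly all actives have a fitted effect of over 15% in size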)
In short: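 A Gli1 transcriptional response element controlled firefly luciferase in 3T3Gli1-Luc cells. Compounds and a positive control were added 4 hr after plating, and cells were incubated a further 24 hr at 37 C before luminescence detection.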

[9] = target: Estrogen receptor (Homo sapiens) (UniProt P03372); test: qHTS assay to identify small molecule antagonists of the estrogen receptor alpha (ER-alpha) signaling pathway using the BG1 cell line in the presence of 0.1 nM 17-beta-estradiol (AID 1259244); note: nearly all actives have a fitted effect of over 50% in size
Estrogen receptor (Homo sapiens), sequence (P03372 whole entry, looked up): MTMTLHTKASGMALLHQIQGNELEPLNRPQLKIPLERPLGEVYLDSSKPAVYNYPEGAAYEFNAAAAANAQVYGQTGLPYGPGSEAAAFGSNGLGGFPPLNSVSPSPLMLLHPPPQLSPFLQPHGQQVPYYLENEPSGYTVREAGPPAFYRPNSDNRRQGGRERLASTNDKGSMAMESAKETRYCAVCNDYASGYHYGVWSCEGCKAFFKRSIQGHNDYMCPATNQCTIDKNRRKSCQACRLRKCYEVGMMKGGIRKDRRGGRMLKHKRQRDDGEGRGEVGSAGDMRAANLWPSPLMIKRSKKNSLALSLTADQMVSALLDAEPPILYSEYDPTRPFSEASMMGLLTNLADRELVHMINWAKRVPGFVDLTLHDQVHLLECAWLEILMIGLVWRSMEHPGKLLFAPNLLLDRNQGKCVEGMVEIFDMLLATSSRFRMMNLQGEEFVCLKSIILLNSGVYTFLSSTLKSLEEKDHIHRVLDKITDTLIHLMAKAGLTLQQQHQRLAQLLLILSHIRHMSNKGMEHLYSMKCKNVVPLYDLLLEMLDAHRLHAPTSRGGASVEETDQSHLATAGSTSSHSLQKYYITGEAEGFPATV
In short: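 Estradiol at 0.1 nM (final) stimulates the endogenous ER-alpha of VM7Luc4E2 cells carrying an ERE-driven luciferase; compounds are co-incubated 22 h at 37C and luciferase output quantified by luminescence.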

[10] = target: Androgen receptor (Homo sapiens) (UniProt P10275); test: qHTS assay to identify small molecule antagonists of the androgen receptor (AR) signaling pathway using the MDA cell line in the presence of 0.5 nM R1881 (AID 1259243); note: nearly all actives have a fitted effect of over 50% in size
Androgen receptor (Homo sapiens), sequence (P10275 whole entry, looked up): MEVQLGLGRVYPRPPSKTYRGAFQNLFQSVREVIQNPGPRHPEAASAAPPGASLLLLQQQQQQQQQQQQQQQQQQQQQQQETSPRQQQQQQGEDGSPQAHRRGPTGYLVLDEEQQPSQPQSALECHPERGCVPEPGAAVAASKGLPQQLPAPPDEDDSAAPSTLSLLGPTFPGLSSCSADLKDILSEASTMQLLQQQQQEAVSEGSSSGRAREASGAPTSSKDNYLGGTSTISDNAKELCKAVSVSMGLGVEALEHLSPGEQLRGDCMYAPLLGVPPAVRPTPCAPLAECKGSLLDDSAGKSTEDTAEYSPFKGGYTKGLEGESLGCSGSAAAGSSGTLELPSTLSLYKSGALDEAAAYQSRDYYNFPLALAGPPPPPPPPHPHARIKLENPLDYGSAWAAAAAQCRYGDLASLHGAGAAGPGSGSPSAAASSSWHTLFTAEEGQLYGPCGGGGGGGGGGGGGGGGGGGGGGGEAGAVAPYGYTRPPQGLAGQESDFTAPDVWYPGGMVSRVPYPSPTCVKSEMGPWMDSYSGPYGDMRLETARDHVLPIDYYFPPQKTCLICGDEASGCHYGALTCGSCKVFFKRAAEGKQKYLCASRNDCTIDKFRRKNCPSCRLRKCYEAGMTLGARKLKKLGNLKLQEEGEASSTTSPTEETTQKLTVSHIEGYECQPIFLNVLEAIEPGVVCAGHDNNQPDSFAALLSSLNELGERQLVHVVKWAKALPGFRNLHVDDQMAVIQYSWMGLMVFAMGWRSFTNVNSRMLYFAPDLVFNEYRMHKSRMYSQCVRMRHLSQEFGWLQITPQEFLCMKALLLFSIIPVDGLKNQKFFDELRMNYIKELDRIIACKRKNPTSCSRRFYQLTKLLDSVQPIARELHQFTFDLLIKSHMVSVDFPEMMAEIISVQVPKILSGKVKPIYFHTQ
In short: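 Reporter cells cultured without CO2 receive test chemicals, then 0.5 nM R1881 final; after 16 hr at 37C, ONE-Glo is added and light output recorded.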

Structure (SMILES): O=C(O)[C@@H](O)[C@H](O)[C@H](O)[C@@H](O)C(=O)O
- Potency [1]: inactive
- outcome [2]: inactive
- outcome [3]: inactive
- Potency [4]: inactive
- outcome [5]: inactive
- Potency [6]: inactive
- Potency [7]: inactive
- Potency [8]: inactive

Structure (SMILES): COc1ccc2nc(NC(=O)Nc3ccccc3)sc2c1
- Potency [1]: inactive
- outcome [2]: inactive
- outcome [3]: inactive
- Potency [4]: 3.35 µM (active)
- outcome [5]: inactive
- Potency [6]: inactive
- Potency [7]: inactive
- Potency [8]: inactive

Structure (SMILES): O=[N+]([O-])c1nccn1CO[C@@H](CO)[C@H](O)CO
- Potency [1]: inactive
- outcome [2]: inactive
- outcome [3]: inactive
- Potency [4]: inactive
- outcome [5]: inactive
- Potency [6]: inactive
- Potency [7]: inactive
- Potency [8]: inactive

Structure (SMILES): NCCC(O)(P(=O)(O)O)P(=O)(O)O
- Potency [1]: inactive
- outcome [2]: inactive
- outcome [3]: inactive
- Potency [4]: inactive
- Potency [6]: inactive
- Potency [7]: inactive
- Potency [8]: inactive

Structure (SMILES): CC(C)=CCC[C@](C)(O)[C@@H]1CC=C(C)CC1
- Potency [1]: inactive
- outcome [2]: inactive
- Potency [4]: inactive
- outcome [5]: inactive
- Potency [6]: inactive
- Potency [7]: inactive
- Potency [8]: inactive

Structure (SMILES): OCC(CBr)(CBr)CBr
- Potency [1]: inactive
- outcome [2]: inactive
- Potency [9]: inactive
- outcome [5]: inactive
- Potency [6]: inactive
- Potency [7]: inactive
- Potency [8]: inactive

Structure (SMILES): C=CC(C)(O)CC/C=C(\C)CCC=C(C)C (stereo not drawn)
- Potency [1]: inactive
- outcome [2]: inactive
- outcome [3]: inactive
- Potency [4]: inactive
- outcome [5]: inactive
- Potency [6]: inactive
- Potency [8]: inactive

Structure (SMILES): CC(=O)Oc1cc(C(C)C)c(OCCN(C)C)cc1C
- Potency [1]: inactive
- outcome [2]: inactive
- outcome [3]: inactive
- Potency [4]: inactive
- outcome [5]: inactive
- Potency [6]: inactive
- Potency [8]: inactive

Structure (SMILES): CCCCCCCCc1ccc(S(=O)(=O)O)cc1
- Potency [1]: inactive
- outcome [2]: inactive
- Potency [4]: inactive
- outcome [5]: inactive
- Potency [6]: inactive
- Potency [7]: inactive
- Potency [8]: inactive

Structure (SMILES): CC(C)(C)c1cccc(O)c1
- outcome [2]: inactive
- Potency [10]: inactive
- Potency [9]: inactive
- Potency [4]: inactive
- outcome [5]: inactive
- Potency [6]: inactive
- Potency [7]: inactive
- Potency [8]: inactive

Structure (SMILES): CCCCOc1cc(C(=O)NCCN(CC)CC)c2ccccc2n1
- Potency [1]: inactive
- outcome [2]: inactive
- Potency [4]: inactive
- outcome [5]: inactive
- Potency [8]: inactive

Structure (SMILES): CC(C)Nc1nc(N)nc(Cl)n1
- Potency [1]: inactive
- outcome [2]: inactive
- Potency [4]: inactive
- Potency [6]: inactive
- Potency [7]: inactive
- Potency [8]: inactive

Structure (SMILES): CN(C)Cc1ccccc1
- outcome [2]: inactive
- Potency [10]: inactive
- outcome [3]: inactive
- Potency [4]: inactive
- outcome [5]: inactive
- Potency [6]: inactive
- Potency [7]: inactive
- Potency [8]: inactive

Structure (SMILES): CC1CN(c2ccccc2)NC1=O (stereo not drawn)
- Potency [1]: inactive
- outcome [2]: inactive
- Potency [4]: 24.3 µM (active)
- outcome [5]: inactive
- Potency [6]: inactive
- Potency [8]: inactive

Structure (SMILES): CC(C)C[C@H](NC(=O)OCC1c2ccccc2-c2ccccc21)C(=O)O
- Potency [1]: inactive
- outcome [2]: inactive
- Potency [4]: inactive
- outcome [5]: inactive
- Potency [6]: inactive
- Potency [7]: inactive
- Potency [8]: inactive

Structure (SMILES): CCCCCCCCCC#N
- Potency [1]: inactive
- outcome [2]: inactive
- Potency [4]: inactive
- outcome [5]: inactive
- Potency [7]: 60.8 µM (active)
- Potency [8]: inactive

Structure (SMILES): Cc1ccc([N+](=O)[O-])cc1Cl
- Potency [1]: inactive
- outcome [2]: inactive
- Potency [4]: inactive
- Potency [6]: inactive
- Potency [7]: inactive
- Potency [8]: inactive

Structure (SMILES): CCCCNCCCC
- Potency [1]: inactive
- outcome [2]: inactive
- Potency [4]: inactive
- outcome [5]: inactive
- Potency [6]: inactive
- Potency [7]: inactive
- Potency [8]: inactive

Structure (SMILES): CN(CC1(C)CCCO1)S(=O)(=O)c1ccc(Cl)c(S(N)(=O)=O)c1 (stereo not drawn)
- Potency [1]: inactive
- outcome [2]: inactive
- Potency [4]: inactive
- Potency [6]: inactive
- Potency [7]: inactive
- Potency [8]: inactive

Structure (SMILES): Cc1nc(-c2ccccn2)ncc1C(=O)Nn1cc(C)c2cc(F)ccc21
- Potency [1]: inactive
- outcome [2]: inactive
- Potency [4]: inactive
- outcome [5]: inactive
- Potency [6]: inactive
- Potency [7]: inactive
- Potency [8]: inactive

Structure (SMILES): O=C(O[C@@H](C(=O)O)[C@@H](OC(=O)c1ccccc1)C(=O)O)c1ccccc1
- Potency [1]: inactive
- outcome [2]: inactive
- Potency [4]: inactive
- outcome [5]: inactive
- Potency [6]: inactive
- Potency [7]: inactive
- Potency [8]: inactive

Structure (SMILES): Cc1c(N)cccc1N
- Potency [1]: inactive
- outcome [2]: inactive
- Potency [4]: inactive
- Potency [6]: inactive
- Potency [7]: inactive
- Potency [8]: inactive

Structure (SMILES): COC(=O)C(C)O (stereo not drawn)
- outcome [2]: inactive
- Potency [10]: inactive
- Potency [9]: inactive
- Potency [4]: inactive
- Potency [6]: inactive
- Potency [7]: inactive
- Potency [8]: inactive

Structure (SMILES): CC1=C(CC(=O)O)c2cc(F)ccc2/C1=C\c1ccc(S(C)(=O)=O)cc1
- outcome [2]: inactive
- Potency [10]: inactive
- Potency [9]: inactive
- outcome [3]: inactive
- Potency [4]: inactive
- outcome [5]: inactive
- Potency [8]: inactive

Structure (SMILES): C1CSCCS1
- Potency [1]: inactive
- outcome [2]: inactive
- Potency [4]: inactive
- outcome [5]: inactive
- Potency [6]: inactive
- Potency [7]: inactive
- Potency [8]: inactive

Structure (SMILES): NC(Cc1ccc(F)cc1)C(=O)O (stereo not drawn)
- activity change, negative = cytotoxicity [1]: 0.956% [at 8.39 µM]
- viability change, negative = cytotoxic [2]: 3.8% [at 8.39 µM]
- activity change, negative = inhibition [4]: -2.41% [at 8.39 µM]
- activity change, negative = cytotoxicity [5]: 4.97% [at 8.39 µM]
- viability change, negative = cytotoxic [6]: -12.8% [at 8.39 µM]
- activity change [8]: 0.322% [at 8.39 µM, hits give high values]

Structure (SMILES): O=C1Nc2ccc([N+](=O)[O-])cc2C1=O
- Potency [1]: inactive
- outcome [2]: inactive
- Potency [4]: inactive
- Potency [6]: inactive
- Potency [7]: inactive
- Potency [8]: inactive

Structure (SMILES): CC(=O)Nc1ccc(C)c(Cl)c1
- Potency [1]: inactive
- outcome [2]: inactive
- Potency [4]: inactive
- outcome [5]: inactive
- Potency [6]: inactive
- Potency [7]: inactive
- Potency [8]: inactive

Structure (SMILES): COC(=O)c1ccc(OC)cc1
- Potency [1]: inactive
- outcome [2]: inactive
- Potency [4]: inactive
- outcome [5]: inactive
- Potency [6]: inactive
- Potency [7]: inactive
- Potency [8]: inactive

— PubChem BioAssay (Tox21)
